E-sel TNF inh – blocks E-selectin expression induced by TNF alpha; AID 1246; 120,000 tested, 0.71% active; HUVEC TNFa-induced E-selectin immunofluorescence, high content; inhibition, % at 2 µM;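 active means inhibition above the batch mean plus 3 SD, and confirmed as a hit on visual image review, cut at about 43% in these data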
VCAM1 TNFa inh – reduces TNF alpha induced VCAM1 expression in HUVEC; HUVEC TNFa-induced VCAM-1 immunofluorescence, high-content imaging; inhibition, % at 2 µM; 95,000 tested, 0.48% active;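 active means inhibition above the batch mean plus 3 SD, with images confirmed as a hit by eye, cut at about 37% in these data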
HUVEC tox TNFa – HUVEC cytotoxicity counter-screen, TNF alpha stimulated; HUVEC TNFalpha-stimulated, Hoechst cell count, imaging; cell count reduction, % at 2 µM; 93,000 tested, 0.17% active; AID 848;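 active means cell count reduction exceeding the screen mean by over 5 SD, scaled to untreated wells per plate, cut at about 78% in these data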;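 further: cells counted after 24 h of TNF alpha exposure following the 1 h pretreatment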
cytoskel mod – modifiers of cytoskeleton assembly | HUVEC TNFa F-actin phalloidin imaging, high content | inhibition, % at 2 µM | 91,000 tested, 0.18% active | AID 836;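 active means inhibition above the batch mean plus 3 SD and confirmed as a hit by visual image inspection, cut at about 30% in these data, passing the limit was not always enough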
Numbers stand for hits; – = inactive; ? = inconclusive; · = no result given. A selection: hits, their analogues and other compounds. The true share with any hit is near 1.1%.

SMILES	E-sel TNF inh	VCAM1 TNFa inh	HUVEC tox TNFa	cytoskel mod
Cc1ccc(CNC(=O)CCc2nc3ccccc3c(=O)[nH]2)cc1	62	·	·	·
COc1cccc(-n2nc(C#N)c(Cl)cc2=O)c1	98	·	·	·
O=C(/C=C/Nc1ccc(F)cc1F)c1cccs1	–	·	·	·
CC(C)(CO)NCC(O)Cn1cc(C=O)c2ccccc21 (centres undefined)	90	·	·	·
Cc1ccc2cc(C#N)c(N3CCCN(C(=O)C4CCCO4)CC3)nc2c1C (centres undefined)	–	·	·	·
CC(C)OCCCNC(=O)c1cccs1	–	–	–	–
CCOc1ccc(NCc2nnc(SCC(=O)Nc3nc(-c4ccccc4)cs3)n2-c2ccccc2)cc1	–	·	·	·
Cc1ccc(OCc2ccoc2C(=O)O)cc1C	–	96.6	–	–
Cn1ccc(C(=O)OCC(=O)Nc2cccc3ccccc23)n1	–	·	·	·
c1csc(C(c2nnnn2C2CCCC2)N2CCOCC2)c1 (centres undefined)	–	·	·	·
CCOC(=O)C1C(=O)CC(C)(O)C(C(=O)OCC)C1c1ccccc1 (centres undefined)	59.1	–	–	–
O=C1CC(c2ccccc2)Cc2nc3ncnn3cc21 (centres undefined)	–	60	–	–
O=C1NC(=O)/C(=C/C(=O)N2CCOCC2)S1	–	·	·	·
Cc1noc(C)c1CSc1nc2ccccc2[nH]1	–	–	–	–
CCn1ncc(CNC(=O)C2(C)CC2(Cl)Cl)c1C (centres undefined)	–	·	·	·
CC1(c2ccccc2)NC(=O)N(N)C1=O (centres undefined)	–	·	·	·
CC(C)Cn1c(-c2cccs2)nc2ccccc21	85	–	–	–
CO/N=C/C(=N\Nc1ccc(C)cc1)C(=O)c1ccc(OC)cc1	–	40	–	–
COc1ccc(C(c2nnnn2Cc2ccccc2)N2CCN(c3nc4ccccc4s3)CC2)cc1 (centres undefined)	69	·	·	·
CC(/C=N/NC(=O)c1n[nH]c2c1CCC2)=C\c1ccccc1	–	67	–	–
CO/N=C/C(=N\Nc1ccc(OC)cc1)C(=O)c1ccc(F)cc1	–	·	·	·
Cc1ccc(-n2c(=O)c3c4c(sc3n(Cc3cc(=O)n5ccccc5n3)c2=O)CCC4)cc1C	90	·	·	·
COc1ccc(/C(C)=N/OCC(=O)N2CC3(C)CC2CC(C)(C)C3)cc1 (centres undefined)	94	·	·	·
CCCCNC(=O)C1CCCN(S(=O)(=O)c2ccc(-n3cnnn3)cc2)C1 (centres undefined)	–	–	–	–
COc1cccc(C(=O)COC(=O)c2ccc(NC(C)=O)cc2)c1	–	·	·	·
SMILES	E-sel TNF inh	VCAM1 TNFa inh	HUVEC tox TNFa	cytoskel mod
O=C(CSc1nnc(-c2cccs2)n1-c1ccccc1)N1CCOCC1	–	–	–	–
COc1cc2[nH]cc(C(=O)NCCc3ccccc3)c(=O)c2cc1OC	–	92	–	–
COC(=O)CN(C#N)c1nc(NC(C)C)nc(NC(C)C)n1	–	·	·	·
CC(=O)NNc1nc2ccccc2s1	·	–	–	–
CCSc1ccc(C(=O)Nc2ccc(Br)cn2)cc1[N+](=O)[O-]	–	·	·	·
COc1cc(C(=O)Nc2ccc3c(c2)C(=O)c2ccccc2C3=O)cc(OC)c1OC	64	·	·	·
Cc1ccccc1-c1nc(CN2CCC(C(=O)NCCCN3CC(C)CC(C)C3)CC2)c(C)o1 (centres undefined)	–	43	–	–
N/C(CN1CCCC1=O)=N\OC(=O)c1ccccc1Cl	·	–	–	–
CC(=O)c1c(C)[nH]c(C(=O)Nc2ccccc2N2CCOCC2)c1C	75	·	·	·
Cc1nc(NC(C)C)c2oc3ccccc3c2n1	·	78	91	–
Cc1ccc(N/C(C(Cl)=C(Cl)Cl)=C(/Cl)[N+](=O)[O-])c(C)c1	–	·	·	·
COCCCNCCCOc1ccc(C(C)(C)c2ccccc2)cc1	–	·	·	·
COc1ccc(Cl)cc1NC(=S)NCc1ccco1	100	–	–	–
CCCNC(=O)Cn1cnc2sc(C(=O)N3CCN(c4ccc(F)cc4)CC3)c(C)c2c1=O	·	–	–	–
CCCCNC(=O)CSc1cc(=O)n(C)c2ccccc12	·	–	–	31
Cc1cc(C)cc(NC(=S)NC2CC3CCCC(C2)N3C2CC2)c1 (centres undefined)	100	·	·	·
O=C(COC(=O)C1=COCCO1)Nc1ccc(OC(F)F)cc1	–	·	·	·
CCCCn1c2nc3ccccc3nc2c2c(=O)n(-c3ccccc3)cnc21	92	·	·	·
CCOC(=O)C1=C(CSc2nc3c(cc2C#N)CN(C)CC3)OC(N)=C(C#N)C1c1ccccc1 (centres undefined)	·	?	99	–
COc1cc(NC(=O)c2cc3c(Cl)nc4ccccc4c3s2)cc(OC)c1OC	–	·	·	·
COc1cc(S(=O)(=O)NCCN2CCOCC2)c(OC)cc1Cl	–	–	–	–
Cc1ccc(CNc2ccc(S(=O)(=O)N3CCOCC3)cc2[N+](=O)[O-])cc1	76	·	·	·
CCN(CC)S(=O)(=O)c1ccc(C)c(N=C=S)c1	–	·	·	·

Screening data: PubChem, Columbia University Molecular Screening Center
